The values below come from PubChem BioAssay (NCI).

The structures appear in SMILES notation. About 83,000 compounds went through this panel and 20% of them were active in at least one assay; those are over-represented in the sample as a whole.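 96-well plates, one dose, 48 hours. Percent growth reported; active if below 10.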 Values without a mark were called inactive. Activity calls are given as the source filed them.

What all share (experiment): NCI-60 one-dose screen, 48 h (100 = growth as untreated, 0 = no growth, -100 = all killed)
The subject of one test is HCT-15 colon. To be noted: 10 µM unless noted.
A further test relates to HT29 colon. To be noted: 10 µM unless noted.
The subject of a further test is SNB-75 CNS. To be noted: 10 µM unless noted.
A further test relates to SNB-19 CNS. To be noted: 10 µM unless noted.
The next test concerns U251 CNS. To be noted: 10 µM unless noted.
The next test has as its system PC-3 prostate. To be noted: 10 µM unless noted.
The next test deals with SK-MEL-5 melanoma. Particulars: 10 µM unless noted.
Another test concerns UACC-62 melanoma. Particulars: 10 µM unless noted.
The subject of another test is LOX IMVI melanoma. To be noted: 10 µM unless noted.
In a further test the test system is SK-MEL-28 melanoma. Particulars: 10 µM unless noted.
The next test relates to SK-MEL-2 melanoma. Particulars: 10 µM unless noted.
A further test relates to EKVX NSCLC. To be noted: 10 µM unless noted.
The next test relates to SN12C renal. Particulars: 10 µM unless noted.
Another test deals with UO-31 renal. To be noted: 10 µM unless noted.
A further test relates to TK-10 renal. To be noted: 10 µM unless noted.
A further test relates to CAKI-1 renal. Particulars: 10 µM.
The test system of another test is CCRF-CEM leukemia. To be noted: 10 µM unless noted.
The next test relates to MOLT-4 leukemia. Particulars: 10 µM unless noted.
In a further test the test system is ACHN renal. Particulars: 10 µM unless noted.
The next test relates to A498 renal. To be noted: 10 µM unless noted.

With `COc1cccc(/C=C/C(=O)c2ccc(NC(=O)COc3cccc4cccnc34)cc2)c1`, the growth in the test with HCT-15 colon is 94.8%; in the test with HT29 colon, 98.2%; in the test on SNB-75 CNS, 97.4%; with SNB-19 CNS it was 95.9%; with U251 CNS, 97.2%; in the test with PC-3 prostate it was 93.3%. In addition, the growth was 94.9% in the test with SK-MEL-5 melanoma; 94.5% with UACC-62 melanoma; 78% in the test with LOX IMVI melanoma; 104% with SK-MEL-28 melanoma; 100% in the test on SK-MEL-2 melanoma; 93.2% in the test with EKVX NSCLC. The growth with SN12C renal is 95.4%; in the test with UO-31 renal, 82.8%; in the test on TK-10 renal it was 109%; in the test on CAKI-1 renal, 92.1%; in the test on CCRF-CEM leukemia, 95.3%; in the test with MOLT-4 leukemia, 88.9%.

Take `O=C(Nc1ccc(F)cc1)c1cc(-c2ccc(F)cc2F)ccc1O`: the growth in the test with HCT-15 colon is 11.4%; in the test with HT29 colon, 101%; in the test with SNB-75 CNS, 7.01% (active); with SNB-19 CNS, 8.06% (active); with U251 CNS, 6.63% (active); with PC-3 prostate it was 5.81% (active). Further, the growth with SK-MEL-5 melanoma is -63.9% (active); in the test on UACC-62 melanoma, 5.12% (active); with LOX IMVI melanoma, 4.96% (active); with SK-MEL-28 melanoma it was 21.9%; in the test with SK-MEL-2 melanoma, -8.37% (active); in the test with EKVX NSCLC, 30.5%. Moreover, the growth was 3.57% (active) in the test on SN12C renal; -8.25% (active) with UO-31 renal; 9.87% (active) in the test on ACHN renal; -0.83% (active) in the test with CAKI-1 renal; -28.7% (active) with A498 renal; 17.8% with CCRF-CEM leukemia. Further, the growth in the test with MOLT-4 leukemia is 13.9%.

For the molecule `N#C/C(=C\c1ccc2ccccc2c1)C(=O)Nc1sc2c(c1C#N)CCC2`, the growth with HCT-15 colon was 99%; in the test on HT29 colon, 121%; in the test on SNB-75 CNS it was 102%; in the test on SNB-19 CNS, 98.9%; with U251 CNS it was 99%; with PC-3 prostate, 98.1%. In addition, the growth in the test with SK-MEL-5 melanoma was 98%; in the test on UACC-62 melanoma it was 90.3%; in the test on LOX IMVI melanoma it was 95.6%; in the test with SK-MEL-28 melanoma, 113%; in the test with SK-MEL-2 melanoma it was 100%; in the test on EKVX NSCLC it was 94.8%. Further, the growth with UO-31 renal is 78.2%; with TK-10 renal, 108%; with ACHN renal, 104%; in the test on CAKI-1 renal it was 88.2%; in the test on A498 renal it was 93.9%; in the test on CCRF-CEM leukemia it was 103%. In the test with MOLT-4 leukemia, the growth was 101%.

Consider `COc1cc(/C=C/C(=O)c2ccc(NC(=O)CSc3nnc(-c4ccc5nc(-c6ccccc6)[nH]c5c4)o3)cc2)cc(OC)c1OC`, for which the growth in the test on HCT-15 colon was 87.6%; in the test on HT29 colon, 104%; in the test on SNB-75 CNS, 81.1%; with SNB-19 CNS, 84.4%; in the test with U251 CNS, 80.6%; in the test with PC-3 prostate it was 99%. Besides, the growth in the test with SK-MEL-5 melanoma is 92.2%; with UACC-62 melanoma, 83%; in the test on LOX IMVI melanoma, 56%; with SK-MEL-28 melanoma it was 93.4%; in the test on SK-MEL-2 melanoma, 105%; in the test on EKVX NSCLC it was 99%. In addition, the growth in the test on UO-31 renal is 89.4%; in the test on TK-10 renal, 137%; with ACHN renal, 101%; in the test with CAKI-1 renal, 105%; in the test with A498 renal, 84.4%; in the test on CCRF-CEM leukemia it was 37.5%. Moreover, in the test with MOLT-4 leukemia, the growth was 65%.

Regarding `CC(=O)c1ccc(NC(=O)COc2ccc(C3SCC(=O)N3c3ccc(Br)cc3)cc2)cc1` (configuration not stated), the growth in the test with HCT-15 colon is 98.4%; with HT29 colon, 107%; in the test on SNB-75 CNS, 100%; in the test with SNB-19 CNS, 95.2%; with U251 CNS, 100%; with PC-3 prostate, 91.6%. The growth in the test with SK-MEL-5 melanoma was 96.4%; in the test on UACC-62 melanoma it was 79.5%; in the test with LOX IMVI melanoma, 92.1%; in the test on SK-MEL-28 melanoma, 104%; in the test with SK-MEL-2 melanoma, 96.2%; in the test on EKVX NSCLC, 94.4%. Besides, the growth in the test with SN12C renal is 95.1%; with UO-31 renal, 84.2%; in the test with TK-10 renal it was 103%; in the test with CAKI-1 renal, 89.2%; in the test on CCRF-CEM leukemia it was 89.9%; in the test with MOLT-4 leukemia, 96.8%.

For `Cc1ccc(-c2cc(-c3ccc(N(C)C)cc3)n3c(n2)nc2ccccc23)cc1`, the growth was 56.6% in the test on HCT-15 colon; 65.8% in the test on HT29 colon; 94% in the test with SNB-75 CNS; 50.2% with SNB-19 CNS; 56.7% with U251 CNS; 47.8% in the test with PC-3 prostate. Moreover, the growth was -37.6% (active) with SK-MEL-5 melanoma; 35% in the test with UACC-62 melanoma; 83.5% with LOX IMVI melanoma; 52.9% in the test with SK-MEL-28 melanoma; 16% in the test on SK-MEL-2 melanoma; 57.9% in the test with EKVX NSCLC. For the same molecule, the growth with UO-31 renal is 41.8%; with TK-10 renal it was 61.1%; in the test with ACHN renal, 49.3%; with CAKI-1 renal, 59.3%; in the test with A498 renal, 15.6%; in the test on CCRF-CEM leukemia it was 54.8%. In addition, the growth with MOLT-4 leukemia is 38.9%.

On to `CC1(C)CC[C@]2(C(=O)O)CC[C@]3(C)C(=CCC4[C@@]5(C)C[C@@H](O)[C@@H]6OC(c7cccc([N+](=O)[O-])c7)OC[C@@]6(C)C5CC[C@]43C)C2C1` (some centres not stated), for which the growth was 37.6% in the test with HCT-15 colon; 59% with HT29 colon; 84.4% in the test with SNB-75 CNS; 61.9% in the test with SNB-19 CNS; 41.5% with U251 CNS; 65% with PC-3 prostate. Besides, the growth in the test with SK-MEL-5 melanoma was 64.5%; in the test on UACC-62 melanoma it was 69.2%; in the test on LOX IMVI melanoma, 42.7%; in the test on SK-MEL-28 melanoma it was 87.4%; with SK-MEL-2 melanoma, 88.5%; with EKVX NSCLC it was 57.6%. Moreover, the growth in the test with UO-31 renal was 59.9%; in the test with TK-10 renal, 71.9%; in the test on ACHN renal it was 39.4%; in the test with CAKI-1 renal, 79.7%; in the test on CCRF-CEM leukemia, 44.4%; in the test with MOLT-4 leukemia it was 48.2%.

On to `COc1ccc(CN2C(=O)/C(=C/c3nc(CO)cs3)SC2=S)cc1`, for which the growth is 64.2% in the test on HCT-15 colon; 107% in the test with HT29 colon; 91.7% in the test with SNB-75 CNS; 93.8% in the test on SNB-19 CNS; 94% with U251 CNS; 86.5% in the test with PC-3 prostate. The growth with SK-MEL-5 melanoma is 97.9%; with UACC-62 melanoma it was 73.4%; in the test with LOX IMVI melanoma, 42.8%; in the test on SK-MEL-28 melanoma, 107%; in the test on SK-MEL-2 melanoma it was 98.2%; in the test on EKVX NSCLC it was 100%. The growth is 93% with SN12C renal; 67% in the test on UO-31 renal; 77% in the test with CAKI-1 renal; 61.1% with CCRF-CEM leukemia; 76.7% in the test on MOLT-4 leukemia.
